# Screening data: PubChem, several laboratories
# Mtb betalactam – beta-lactam sensitization of Mtb H37Rv, H37Rv; M. tuberculosis H37Rv growth with meropenem, percent inhibition; inhibition, % at 25 µM; hit rate 0.27% among 330,000; AID 434955, 2010; call rule not given here;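 further: growth measured after seven days incubation then overnight dye step; 0% = bacteria only wells and 100% = bacteria with antibiotic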
# PriA SSB inh – inhibitors of Klebsiella pneumoniae PriA binding to SSB C-terminal tail, primary screen, biochemical, AlphaScreen; PriA–SSB C-terminal tail interaction (Klebsiella pneumoniae); AlphaScreen SSBct-PriA binding, biotinylated peptide; inhibition, % at 33 µM; hit rate 0.6% among 430,000; AID 1272365, 2023; in the data active means inhibition mostly above about 37%, no sharp cut-off; inactive means mostly below about 20%;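 further: plate controls were negative control peptide for no effect and reference peptide for full effect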
# UGM FP inh – M. tuberculosis UGM enzyme inhibitors, primary screen, biochemical, fluorescence polarization, single point; inhibition, % at 10 µM; AID 504406, 2011; purified UGM, fluorescence polarization probe displacement; UDP-galactopyranose mutase (Mycobacterium tuberculosis (strain ATCC 25618 / H37Rv)), …; hit rate 0.06% among 320,000; in the data active means inhibition above about 10%, passing the limit was not always enough
# Rv3671c protease – Rv3671c serine protease inhibitors, primary screen, biochemical, fluorescence polarization, M. tuberculosis H37Rv; hit rate 0.048% among 320,000; inhibition, % at 5.96 µM; P9WHR9; in the data active means inhibition above about 38%;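 further: extracellular domain of Rv3671c used as enzyme; 0% = enzyme with DMSO and 100% = no enzyme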
# Target sequence (P9WHR9 whole entry, looked up, the tested form may be a part): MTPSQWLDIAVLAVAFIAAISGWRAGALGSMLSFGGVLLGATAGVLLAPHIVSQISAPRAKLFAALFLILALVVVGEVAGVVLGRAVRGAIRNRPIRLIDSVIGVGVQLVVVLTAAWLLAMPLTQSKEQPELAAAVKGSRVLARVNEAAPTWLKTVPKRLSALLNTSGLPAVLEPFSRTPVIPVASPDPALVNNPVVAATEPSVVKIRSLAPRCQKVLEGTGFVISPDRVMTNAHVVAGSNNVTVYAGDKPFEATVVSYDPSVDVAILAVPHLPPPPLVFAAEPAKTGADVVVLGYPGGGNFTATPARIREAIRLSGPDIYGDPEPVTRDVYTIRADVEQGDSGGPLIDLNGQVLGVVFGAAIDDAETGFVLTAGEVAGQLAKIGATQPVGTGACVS
# Mtb FBA inh – Mtb FBA enzyme inhibitors, primary screen, biochemical, fluorescence, strain H37Rv. purified M. tuberculosis FBA, fluorescence read-out. inhibition, % at 1 µM. hit rate 2.3% among 360,000. AID 588726, 2011;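 further: 0% = vehicle and 100% = reference inhibitor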
# GDH-TPI counter-1 – GDH-TPI coupling enzyme inhibitors, primary screen, artefact control for M. tuberculosis FBA inhibitor project, biochemical, absorbance, full deck; GDH-TPI coupled enzyme counterscreen, NADH absorbance; inhibition, % at 4.8 µM; hit rate 1.2% among 360,000; AID 588335, 2011; in the data active means inhibition above about 30%;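 further: 0% = DMSO wells and 100% = wells lacking the enzyme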
# Mtb FBA confirm – M. tuberculosis aldolase blockers, biochemical, fluorescence, strain H37Rv, confirmation | hit rate 78% among 5,600 | shares compounds with Mtb FBA inh | inhibition, % at 1 µM | purified M. tuberculosis FBA, fluorescence read-out;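 further: 0% = vehicle wells and 100% = reference inhibitor wells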
# GDH-TPI counter-2 – GDH-TPI coupling enzyme inhibitors, artefact control for M. tuberculosis FBA inhibitor project, biochemical, fluorescence, high throughput; hit rate 81% among 5,600; shares compounds with Mtb FBA inh; inhibition, % at 1 µM; GDH-TPI coupled enzyme counterscreen; in the data active means inhibition above about 10%
# GDH-TPI dose – GDH-TPI coupling enzyme inhibitors, dose response, artefact control for M. tuberculosis FBA inhibitor project, biochemical, fluorescence, IC50; IC50, µM; AID 652145, 2013; hit rate 79% among 170; GDH-TPI coupled enzyme assay, artifact counterscreen; shares compounds with Mtb FBA inh; call rule not given here
# Numbers without * were called inactive; . = not tested or not shown; + = active, no number. Hits are enriched below; roughly 3.2% of the tested compounds scored in any of these assays. Unless noted, no stated cut-off is given here; in the data, active means inhibition above about 27%; inactive means the rest.
SMILES,Mtb betalactam,PriA SSB inh,UGM FP inh,Rv3671c protease,Mtb FBA inh,GDH-TPI counter-1,Mtb FBA confirm,GDH-TPI counter-2,others
CCN(CC)CCNc1cc(C)c(C#N)c2nc3ccccc3n12,-3,-8,2,-12,86*,13,24,16*,
O=c1[nH]c(=O)c2cc3ccccc3nc2[nH]1,.,-3,.,.,75*,15,47*,45*,
COc1ccc(NC(=O)CCn2c(=O)[nH]c3ccccc3c2=O)cc1OC,.,-11,.,.,.,.,.,.,
N=c1c(C(=O)NC2CCCCC2)cc2c(=O)n3ccccc3nc2n1Cc1ccco1,3,-2,2,-4,36*,5,12,-1,GDH-TPI dose=>10
CN1C(=O)c2ccc(NC(=O)CCS(=O)(=O)c3ccccc3)cc2C1=O,-8,-8,-2,2,35*,4,83*,61*,
CCCc1cc(=O)oc2cc(OCc3ccc(C(=O)O)o3)ccc12,-3,-9,1,4,36*,13,17,1,GDH-TPI dose=4.8*
CCOC(=O)C(=CNc1cc(C(F)(F)F)ccc1N1CCOCC1)C(=O)OCC,22,-7,0,1,0,32*,.,.,
N#C/C(=C\c1cccs1)C(=O)c1ccccc1Cl,9,-11,-1,-6,.,.,.,.,
CCN1CCN(CC(O)COc2ccc3c(C)cc(=O)oc3c2)CC1 (stereo not drawn),-2,-10,1,-4,53*,7,+,+,
CC(=NNC(=O)CCC(=O)Nc1cccc(Cl)c1)c1ccc(C)cc1,.,-14,.,.,.,.,.,.,
COc1ccc(Cl)cc1NC(=O)C(=O)Nc1ccc2c(c1)OCO2,.,14,.,.,.,.,.,.,
CCOc1c2ccc(C(=O)NCc3ccc(C)cc3)cc2nn1CCOC,-4,-19,4,-2,44*,0,142*,117*,
CCOC(=O)c1c(-c2ccccc2)oc2ccc(OCC)cc12,78,-18,0,-6,23,16,.,.,
O=C(Cc1cccs1)OCc1cc(-c2cc3ccccc3o2)on1,.,-4,.,.,.,.,.,.,
Cc1cccc(C)c1NC(=O)COC(=O)COc1ccc2c(C)cc(=O)oc2c1,-9,-3,3,-1,24,13,.,.,
CCN(CC)c1ccc(-c2n[nH]c(=S)n2-c2ccccc2)cc1,0,1,2,1,37*,8,86*,68*,
Cc1c(C)c2ccc(OCC(=O)NCCCn3ccnc3)cc2oc1=O,-1,-8,0,-5,62*,13,195*,138*,
Cc1cccc(C(N)=NOC(=O)N2c3ccccc3Sc3ccccc32)c1,.,34,.,.,.,.,.,.,
COCCn1cc(C(=O)NCCCOC(C)C)c2c3ccccc3n(C)c2c1=O,-1,-1,-2,-1,30*,3,128*,112*,
Cc1cc(C(=O)NN=Cc2ccc([N+](=O)[O-])cc2)c(C)o1,.,1,.,.,.,.,.,.,
CCC(C)NC(=O)c1cc2c(=O)n3cccc(C)c3nc2s1 (stereo not drawn),5,0,0,4,104*,8,171*,147*,
O=c1[nH]c(=O)n(Cc2ccccc2)c2nc(-c3ccco3)cc(C(F)(F)F)c12,-7,-4,3,-3,27*,2,72*,64*,
Cc1cc(/C=N/NC(=O)Cn2c3ccccc3c(=O)c3ccccc32)c(C)n1-c1ccccc1,-1,.,-2,-19,66*,9,+,+,
COC(=O)c1ccc(C(=O)OC)c(NC(=S)N2CCN(C(=O)C3CCCO3)CC2)c1 (stereo not drawn),-8,-7,0,4,28*,-4,113*,89*,
CC(=O)Nc1ccc(S(=O)(=O)NCCc2cn3nc(C)c(C)nc3n2)cc1,4,-4,-1,4,43*,5,59*,49*,
SMILES,Mtb betalactam,PriA SSB inh,UGM FP inh,Rv3671c protease,Mtb FBA inh,GDH-TPI counter-1,Mtb FBA confirm,GDH-TPI counter-2,others
CCC(C)NC(=O)CCc1c(C)nc2c(c(C)nn2-c2ccccc2)c1C (stereo not drawn),5,0,-1,-9,44*,3,50*,34*,
CCC(C(=O)N1CCN(Cc2ccc3c(c2)OCO3)CC1)n1c(=O)[nH]c2ccccc2c1=O (stereo not drawn),-9,2,-1,-11,33*,7,124*,109*,
C/C=C(\C)C(=O)O[C@H](c1cc2ccc(=O)oc2cc1OC)[C@@H](O)C(C)(C)O,-4,1,4,0,40*,18,90*,58*,
CC(C)(c1ccc(O)cc1)c1ccc(O)c(C(=O)O)c1,.,.,.,.,61*,0,60*,52*,
Nc1c(C(=O)NCCN2CCOCC2)c2nc3ccccc3nc2n1Cc1ccccc1,78,-13,-5,1,91*,3,7,3,
COc1cc2cc(Oc3ccc4ccc(=O)oc4c3)c(=O)oc2cc1OC(C)=O,-5,-17,2,3,9,28,.,.,
CCCn1c(-c2ccc(OC)cc2)nc2nc3ccccc3nc21,-10,-15,3,-10,42*,43*,98*,79*,
O=c1c2ccccc2nc2n1CCCN2,0,-1,2,-7,70*,4,+,+,
COc1cc(NC(=O)CSc2nc3cc(C)ccc3cc2C)c(C(=O)O)cc1OC,-3,0,0,7,27*,7,45*,25*,
C=CCc1ccc(OC)c(OC)c1,-1,-11,0,-5,5,8,.,.,
